JMJD2A Tudor = blocks the human JMJD2A Tudor domain; O75164; AlphaScreen JMJD2A-Tudor / H3K4me3 peptide binding; 390,000 tested, 4.4% active; AID 504339; Potency, µM (top dose mostly 114 µM), for the others: at the top dose activity change, negative = inhibition, most hits filed as inhibitors; note: % is set by controls: 0 for no effect and ±100 for the full control effect; nearly all actives have a fitted effect of over 50% in size
ALOX12 inh = inhibitors of human 12S-lipoxygenase ALOX12 | P18054 | purified 12hLO, xylenol orange hydroperoxide absorbance | Potency, µM (highest dose often 108 µM), without a hit: at the highest dose activity change, negative = inhibition, hits mostly inhibitors | 580,000 tested, 1.1% active | AID 1671190; note: % is set by controls: 0 for no effect and ±100 for the full control effect
Target sequence (P18054 whole entry, looked up): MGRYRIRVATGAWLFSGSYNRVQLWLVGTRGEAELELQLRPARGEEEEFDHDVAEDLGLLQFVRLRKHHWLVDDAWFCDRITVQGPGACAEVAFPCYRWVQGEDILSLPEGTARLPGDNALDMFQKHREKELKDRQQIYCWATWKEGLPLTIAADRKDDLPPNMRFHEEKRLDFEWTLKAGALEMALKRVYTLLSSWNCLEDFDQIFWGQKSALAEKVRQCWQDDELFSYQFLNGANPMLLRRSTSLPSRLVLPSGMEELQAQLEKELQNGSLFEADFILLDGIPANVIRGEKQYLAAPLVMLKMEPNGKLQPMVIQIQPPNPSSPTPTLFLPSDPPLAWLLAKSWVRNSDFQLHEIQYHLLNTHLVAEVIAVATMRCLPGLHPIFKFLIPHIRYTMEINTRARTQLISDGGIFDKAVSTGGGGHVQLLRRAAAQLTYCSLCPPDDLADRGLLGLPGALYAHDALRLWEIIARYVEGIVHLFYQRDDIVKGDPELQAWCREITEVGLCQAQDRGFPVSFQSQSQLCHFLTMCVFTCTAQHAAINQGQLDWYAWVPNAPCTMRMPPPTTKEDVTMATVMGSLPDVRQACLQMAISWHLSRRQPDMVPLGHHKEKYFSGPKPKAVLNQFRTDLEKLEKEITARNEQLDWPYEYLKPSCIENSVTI
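Purified human 12hLO (150 nM final) in 25 mM Hepes, 0.01% Triton X-100, pH 7.0 was preincubated 15 min at room temperature with compound. Then 40 uM arachidonic acid was added, 30 min. Hydroperoxide was read by Fe-XO absorbance ratio 573/405 nm.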
HP1b chromo inh = inhibitors of HP1-beta chromodomain binding to methylated histone tails. P83916. 390,000 tested, 0.56% active. AlphaScreen HP1-beta / biotin-H3K9me3 peptide binding. Potency, µM (series often up to 114 µM), without a hit: top-dose activity change, negative = inhibition, actives largely listed as inhibitors; note: nearly all actives have a fitted effect of over 70% in size
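HP1-beta protein (50 nM final) preincubated 30 min at room temperature with biotinylated H3(1-18)K9me3 peptide (50 nM) in PBS pH 7.4, 0.01% Tween-20, then compound added for 30 min. AlphaScreen streptavidin donor/nickel chelate acceptor beads (10 ug/mL final), 30 min dark, luminescence read.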
BAZ2B inh = blocks human BAZ2B. Q9UIF8. AlphaScreen BAZ2B-H3K14Ac peptide displacement. 360,000 tested, 4.4% active. Potency, µM (doses to about 114 µM), for inactives: at the highest dose activity change, negative = inhibition, hits mostly inhibitors; note: % is set by controls: 0 for no effect and ±100 for the full control effect; nearly all actives have a fitted effect of over 60% in size
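Compounds, titrated to a top concentration of 110 uM, were incubated 30 min at room temperature with preformed BAZ2B/acetyl-K14 H3 peptide complex (50 nM each). Proximity signal was measured by AlphaScreen after 20 min with beads.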
Sfp inh = Sfp phosphopantetheinyl transferase inhibition | Biochemical Sfp PPTase activity, qHTS | 310,000 tested, 3.5% active | Potency, µM, inactives show largest response in the series, negative = inhibition, usual class: inhibitors;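 note: the enzyme is Sfp with the accession as filed and its product quenches rhodamine fluorescence; 0% = enzyme reaction without inhibitor and -100% = no enzyme wells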
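With Hepes-Na pH 7.6 buffer containing 10 mM MgCl2, Sfp (15 nM) modified BHQ-2-YbbR (12.5 uM) using rhodamine-CoA (5 uM). Two reads 30 minutes apart at 525/598 nm yielded each well's rate.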
G9a block = blocks human histone lysine methyltransferase G9a; G9a H3K9 monomethylation, AlphaScreen, 2 h; Potency, µM (top dose mostly 102 µM), inactives show top-dose activity, negative = inhibition, usual class: inhibitors; 350,000 tested, 8.8% active; AID 504332; note: % is set by controls: 0 for no effect and ±100 for the full control effect; nearly all actives have a fitted effect of over 75% in size
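AlphaScreen read-out: biotin-H3K9 peptide (500 nM) methylation by 20 nM enzyme with 20 uM SAM, 2 h at room temperature after 15 min compound preincubation; anti-monomethyl H3K9 antibody plus donor/acceptor beads, 10 min dark.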
* hit, by the source's call; i = inactive; ? = inconclusive; · = no result shown; ! = a repeat was not active; [ ] = another dose, or the depositor's remark. A selection: hits, their analogues and other compounds. The true share with any hit is near 8.7%. Calls come from the whole dose curve; as a rule, active = well fitted curve in the direction sought with a large enough effect; inconclusive = small, poorly fitted or top-dose-only effect, or another doubt; inactive = no such curve, though single readings can be large; an effect the other way counts as inactive or inconclusive. Potency is the fitted concentration of half-maximal effect.

SMILES	JMJD2A Tudor	ALOX12 inh	HP1b chromo inh	BAZ2B inh	Sfp inh	G9a block
Cc1cc(C)cc(NC2=C(N)C(=O)c3ccccc3C2=O)c1	?	·	-19.1%	?	17.9%	1.58µM*
COc1ccc(CNC(=O)C(C)C2CCOCC2)c(OC)c1 (centres undefined)	·	-0.3%	·	·	·	·
N#Cc1ccccc1NC(=O)Nc1cccs1	-0.4%	-3.3%	42.7%	4.1%	-16.9%	4.8%[12.7 µM]
COc1cc(OC)c2c(C)c(CC(=O)N3CCCC3)c(=O)oc2c1	·	-22.0%	·	·	·	·
Brc1cc2c(cc1Br)OCCOCCOCCOCCO2	8.91µM*	2.1%	-21.7%	-23.6%	8.2%	23.9%
Cc1ccc(NC(=O)c2csnn2)c(C)c1	-18.1%[57.1 µM]	0.0%	63.2%	3.7%	4.3%	14.1µM*
COc1ccc(C(=O)CCN2CCN(c3ccccc3OC)CC2)cc1	-23.2%	?	26.3%	?	50.1µM*	50.1µM*
COCCn1c(C)cnc1CC1CCN(C(=O)c2ccc(C)s2)CC1	·	2.8%	·	·	·	·
COc1ccc(NC(=O)c2ccc3ccccc3c2)cc1NS(=O)(=O)c1ccc(F)cc1	-23.2%	18.6%	4.5%	-6.7%	10.1%	-6.3%[59 µM]
Cc1ccc(N2CC(C(=O)Nc3ccc(N(C)C)cc3)CC2=O)cc1C (centres undefined)	56.2µM*	-23.9%	-5.7%	?	?	-30.2%[12.7 µM]
COc1ccc(N2CCN(C(=O)c3ccccc3N(C)S(=O)(=O)c3ccccc3)CC2)cc1	-35.2%	33.9%	-13.2%	?	2.8%	44.7µM*
CCOC(=O)c1sc(-n2[nH]c(C)cc2=O)nc1C	-8.3%	0.0%	36.1%	6.2%	-4.6%	28.2µM*
Cc1cc(C(=O)N/N=C/c2ccc([N+](=O)[O-])s2)n[nH]1	-6.2%	?	25.1%	-15.5%	-3.6%	6.9%
CC(=O)N1CCN(C(=O)CCCNC(=O)c2ccc(Cl)cc2)CC1	-4.5%	3.5%	46.2%	·	·	·
CC(C)CCn1nc(C(=O)OCC(=O)Nc2ccc(Cl)cc2F)c2ccccc2c1=O	·	-4.7%	·	·	·	·
Fc1ccc2[nH]c3c(NCc4ccco4)ncnc3c2c1	-32.6%	·	-19.6%	·	·	·
CCCC(=O)OCC	·	-1.1%[176 µM]	·	·	·	·
CC(C)(C)N(NS(=O)(=O)c1ccc(F)cc1)c1ccccc1	?	14.2%	26.6%	7.3%	-29.9%	8.91µM*
Cc1ccc(NC(=O)CSc2ccc(-c3ccco3)nn2)cc1	-8.0%	-0.9%	7.7%	-1.4%	20µM*	39.8µM*
Cc1ccccc1NC(=S)NC1CCCC1	-8.2%	?	10.6%	8.2%	5.3%	-7.1%
Cc1ccc(S(=O)(=O)Nc2c(C)nc3nc(C)[nH]n3c2=O)cc1	?	-1.3%	-5.5%	10.1%	17.6%	79.4µM*
CCOC(=O)c1c(-c2ccc(C)cc2)csc1NC(=O)c1cc(=O)c2cc(Cl)ccc2o1	-4.5%	-6.4%	50.6%	20.3%	·	14.0%[59 µM]
Cc1ccc(/C=N/NC(=O)c2ccncc2)cc1	-12.3%	28.0%	30.7%	6.6%	12.8%	·
CC(=O)/C(=N/Nc1ccc([N+](=O)[O-])cc1)N1CCCc2ccccc21	?	38.1%	?	?	-6.1%	22.4µM*
O=C(C1CCN(c2ncnc3c2nc2n3CCCCC2)CC1)N1CCN(c2ccc(Cl)cc2)CC1	-22.1%	-0.2%	-19.0%	-1.0%	·	-9.1%[59 µM]
SMILES	JMJD2A Tudor	ALOX12 inh	HP1b chromo inh	BAZ2B inh	Sfp inh	G9a block
COc1ccccc1/C=C1\SC(=S)N(CCC(=O)NCCCn2ccnc2)C1=O	-1.0%	-16.9%	32.4%	50.1µM*	2.4%	?
CC(=O)NC(c1ccc(C)cc1)c1cc([N+](=O)[O-])c2cccnc2c1O (centres undefined)	14.1µM*	44.7µM*	-21.4%	4.47µM*	?	35.5µM*
COc1ccccc1CN1CCc2c([nH]c3ccccc23)C1	20µM*	?	?	50.1µM*	-8.8%	7.08µM*
Cc1ccc(C)c2[nH]c(=O)c(C(c3nnnn3Cc3ccco3)N3CCc4ccccc4C3)cc12 (centres undefined)	-31.3%	?	19.6%	-31.9%	20µM*	31.6µM*
COCCn1nnnc1C(c1ccccc1)N1CCN(C(=O)c2ccco2)CC1 (centres undefined)	?	-22.6%	-4.7%[57 µM]	?	-9.8%	?
CCOC(=O)N1CCc2c(sc(NC(=O)c3ccc(Cl)s3)c2C(N)=O)C1	·	·	·	-31.1%	50.1µM*	28.2µM*
COc1ccc(S(=O)(=O)NCC(=O)Nc2ccc3c(c2)OCCO3)cc1OC	-11.0%	11.3%	36.5%	17.3%	1.0%	50.1µM*
CCOC(=O)N1CCC(NC(=O)c2ccc3c(c2)N(C)CCS3)CC1	?	?	13.5%	-4.9%	25.1µM*	?
CCCCc1c(C)nc2ccc(Br)cc2c1SCCC#N	·	·	·	19.5%	1.1%	28.2µM*
CC(=O)N1CCC(=NNc2ccnc3cc(Cl)ccc23)CC1	-13.9%	?	41.8%	?	1.6%	28.2µM*
Cc1ccc(CN2CCSc3ccc(C(=O)N4CCN(c5cc(C)ccc5C)CC4)cc32)cc1	-25.8%	-18.7%	17.1%	-30.8%	·	?
Cc1cccn2c(=S)[nH]nc12	2.82µM*	?	70.8µM*	·	·	·
Cc1ccc(SCc2ccc(C(=O)Nc3c(C)cccc3C)cc2)cc1	·	-17.5%	·	·	·	·
CC(Nc1nc(Nc2ccc(F)cc2)nc(SCC(N)=O)n1)c1ccccc1 (centres undefined)	-34.5%	?	-6.3%	-30.4%	3.1%	20.7%[0.501 µM]
CN(C)c1ccc(CN2CCCC3(CC(c4ccccn4)=NO3)C2)cc1 (centres undefined)	·	5.2%[6.33 µM]	·	·	·	·
COc1cc(C2CC(=O)Nc3n[nH]c(Nc4ccccc4)c32)cc(OC)c1O (centres undefined)	·	1.5%	·	·	·	·
Cc1cccc(NC(=O)Nc2c(C)n(C)n(-c3ccccc3)c2=O)c1C	5.0%	-2.0%	25.7%	1.6%	19.7%	34.7%
O=C(N/N=C/c1cc([N+](=O)[O-])ccc1O)C1CC1	-35.8%	57.5%	41.7%	-28.0%	22.6%	33.6%[59 µM]
COc1ccc(CC(=O)NC2CCN(c3cc(-c4ccc(Cl)cc4)[nH]n3)C2)cc1 (centres undefined)	·	13.1%	·	·	·	·
N#Cc1ccccc1CSc1nnnn1-c1ccc(Cl)cc1	·	27.9%	·	·	·	·
NS(=O)(=O)c1ccc(NNC(=O)c2ccc(F)cc2F)cc1	-10.4%	0.0%	42.5%	-0.5%	14.7%	11.2µM*
CCCC1=Nc2cc(C(=O)NCCc3ccc(C)cc3)ccc2Sc2ccc(C)cc21	·	3.5%	·	·	·	·
Cc1cc(Cl)c(OCCn2ccnc2)c(Br)c1	17.8µM*	?	?	?	?	·
O=C(CSc1ccc2c(c1)OCCO2)NC1CCCCC1	·	-3.5%	·	·	·	·
COc1cc(/C=C/C(=O)Nc2cc(S(=O)(=O)N3CCOCC3)ccc2N2CCCC2)cc(OC)c1OC	-30.8%	0.0%	?	-28.8%	28.2µM*	10µM*
CN1CCCCCCN(S(=O)(=O)c2cccs2)CCC1=O	·	-3.8%	·	·	·	·

From PubChem BioAssay
